CYP2C19 inh: blocks human cytochrome P450 2C19; 96,000 compounds, 21% hits; CYP2C19 Supersomes, luciferin-H EGE luminescence, 30 min; P33261; inhibition, % at 5 µM;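 active = CYP2C19 inhibition above a set limit at 5 µM in the primary screen, cut at about 50% in these data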;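 also: plate controls were negative control wells for no effect and 2.5 mM tranylcypromine positive control for full effect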
Target sequence (P33261 whole entry, looked up): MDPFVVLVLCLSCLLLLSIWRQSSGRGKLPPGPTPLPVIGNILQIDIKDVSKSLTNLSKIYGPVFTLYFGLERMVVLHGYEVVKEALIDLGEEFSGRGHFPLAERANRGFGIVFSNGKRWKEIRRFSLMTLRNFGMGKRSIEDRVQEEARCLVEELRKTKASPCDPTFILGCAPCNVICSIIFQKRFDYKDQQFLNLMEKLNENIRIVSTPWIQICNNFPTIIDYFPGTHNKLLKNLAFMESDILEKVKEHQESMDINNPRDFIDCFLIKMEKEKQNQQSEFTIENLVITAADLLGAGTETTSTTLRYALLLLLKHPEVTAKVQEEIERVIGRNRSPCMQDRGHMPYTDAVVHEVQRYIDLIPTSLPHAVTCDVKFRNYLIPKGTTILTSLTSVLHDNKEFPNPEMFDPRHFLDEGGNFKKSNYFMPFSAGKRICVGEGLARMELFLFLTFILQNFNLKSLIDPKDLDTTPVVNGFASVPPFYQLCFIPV
CYP2C19 act: cytochrome P450 2C19 (human) activation; P33261; recombinant CYP2C19, luciferin-H EGE luminescence; active compounds read high; 0 = fully inhibited enzyme, 1 = untreated enzyme; activation factor at 5 µM; 96,000 tested, under 10 active; AID 1025;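 active = activation factor of at least 2 at 5 µM in the primary screen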;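 also: 0 = wells with 2.5 mM tranylcypromine and 1 = vehicle-only wells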
CYP2C9 inh: blocks human cytochrome P450 2C9. CYP2C9 Supersomes, luciferin-H conversion, luminescence. P11712. inhibition, % at 5 µM. 96,000 compounds, 20% hits. AID 777;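 active = blocking of liver enzyme CYP2C9 beyond about 50% at 5 µM, limit read from the data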
Measles CPE: protection of cells from measles virus; Measles virus-infected cells, CPE protection, absorbance; protection (pct of control), % at 4 µM; 140,000 compounds, 1.5% hits; in the data active = protection mostly above about 24%, no sharp cut-off; inactive = mostly below about 26%
CYP2C9 act: CYP2C9 (human) activation | P11712 | 96,000 compounds, 1.4% hits | activation factor at 5 µM | recombinant CYP2C9, luciferin-H conversion, luminescence; active compounds read high; factor 1 = untreated enzyme, 0 = blocked;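 active = activation factor of 2 or more for CYP2C9 at a 5 µM dose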;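 also: 0 = sulfaphenazole-blocked wells and 1 = vehicle-only wells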
* marks the source's active call; other numbers are inactive results; . = no result given. In the library only some 22% were active in any assay of this set; here they are far more common.

SMILES | CYP2C19 inh | CYP2C19 act | CYP2C9 inh | Measles CPE | CYP2C9 act
O=C(Nc1ccc2c(c1)OCO2)Oc1ccccc1 | 62.2* | 0.4 | 1.5 | 24.1 | 1
CCn1c(CNc2ccc(F)cc2)nnc1SCC(=O)N1CCCc2ccccc21 | 63.0* | 0.4 | -29.1 | 3.1 | 1.3
O=[N+]([O-])c1cc(Br)c(O)c(/C=N/Nc2nnnn2-c2cccc3ccccc23)c1 | 90.6* | 0.1 | 100.1* | 15.8 | 0
CC(Sc1nc(N2CCOCC2)nc(N2CCOCC2)n1)C(=O)Nc1ccccc1 (configuration not stated) | 32.0 | 0.7 | 79.3* | 11.1 | 0.2
CNc1nc(SCc2ccccc2)nc(N2CCOCC2)n1 | 68.6* | 0.3 | 46.9 | 5.0 | 0.5
CCOC(=O)C1CCCN(S(=O)(=O)c2ccc(F)c(C(=O)Nc3ccc(F)c(F)c3)c2)C1 (configuration not stated) | 58.6* | 0.4 | 60.3* | 1.2 | 0.4
COC(=O)CN(C)C1CC(=O)N(c2ccc(Cl)cc2)C1=O (configuration not stated) | 17.2 | 0.8 | -23.4 | 9.4 | 1.2
Nc1ccc2nc(-c3cccnc3)[nH]c2c1 | . | . | . | 12.0 | .
Cc1c(NS(C)(=O)=O)c(=O)n(-c2ccccc2)n1C | -7.4 | 1.1 | -0.8 | 55.0* | 1
CCCC12CN3CC(C)(CN(C1)C3c1ccc3c(c1)OCO3)C2=O (configuration not stated) | 72.9* | 0.3 | -25.1 | 42.1 | 1.3
COc1cc(NC(=O)c2ccc3c(c2)OCO3)ccc1NC(=O)c1ccco1 | . | . | . | 5.2 | .
Cc1onc(-c2ccccc2Cl)c1C(=O)N1CCN=C1SCc1cccnc1 | 97.4* | 0 | 93.8* | 20.5 | 0.1
COc1ccccc1-c1cc(SC)c(C#N)c(=O)o1 | . | . | . | 18.6 | .
CCN1c2ccccc2-c2nc3ccccc3n2C1c1cccnc1 (configuration not stated) | 15.3 | 0.8 | 71.1* | 13.1 | 0.3
CCCC(O)(CCN(C)C)c1ccc(OC)cc1 (configuration not stated) | 1.7 | 1 | -1.8 | 3.6 | 1
CCOC(=O)c1cc2c(C)n(-c3ccc(N(C)C)cc3)c(C)c2cc(C(=O)OCC)c1=O | 50.4* | 0.5 | 32.8 | -0.7 | 0.7
Cc1ccc(-c2nnc(CSc3nnc(COc4cccc5ccccc45)n3-c3ccccc3)o2)cc1 | 30.5 | 0.7 | 58.9* | 2.9 | 0.4
O=C(Nc1ccccc1)OCc1cc(-c2ccccc2Cl)on1 | 4.4 | 1 | -0.5 | 2.2 | 1
O=C(COc1ccc(S(=O)(=O)NC2CCCCC2)cc1Cl)N1CCN(c2ccccc2)CC1 | 67.8* | 0.3 | 100.1* | 7.9 | 0
COc1ccc(C(CC(=O)c2ccccc2)C2CCCCC2=O)cc1 (configuration not stated) | 52.7* | 0.5 | 16.8 | 6.1 | 0.8
CCOc1cccc(SCc2noc(C(=O)NCCOC)c2C(=O)O)c1 | 5.7 | 0.9 | 37.1 | 6.0 | 0.6
CCC(=O)N1CCc2cc(S(=O)(=O)CCC(=O)Nc3ccc(F)c(F)c3)ccc21 | 27.8 | 0.7 | 52.3* | 9.5 | 0.5
Cc1cc(NC(=O)c2cccc(F)c2)ncc1NC(=O)c1ccco1 | 96.2* | 0 | 63.4* | 6.0 | 0.4
CC1CCN(c2nc(-c3ccccc3)cc(C(F)(F)F)n2)CC1 | 1.4 | 1 | -0.2 | 16.9 | 1
FC(F)(F)c1n[nH]c(=S)n1/N=C/c1ccco1 | . | . | . | 9.5 | .
SMILES | CYP2C19 inh | CYP2C19 act | CYP2C9 inh | Measles CPE | CYP2C9 act
O=C(c1ccc2c(=O)n3c(nc2c1)CCCCC3)N1CCN(C(c2ccccc2)c2ccccc2)CC1 | 53.0* | 0.5 | 62.3* | 42.4* | 0.4
Cc1ccc(N(C(=O)Cn2nnc3ccccc32)C(C(=O)NCc2ccco2)c2ccc(C)o2)cc1 (configuration not stated) | 39.3 | 0.6 | 17.9 | 17.9 | 0.8
C=CCNS(=O)(=O)c1sccc1/C=N/O | 59.9* | 0.4 | 1.8 | 2.1 | 1
CC(C)NC(=S)N/N=C/c1ccc2c(c1)OCCO2 | . | . | . | 12.0 | .
CNc1nc(SCc2ccc(C)cc2)nc2c1CCCC2 | 96.0* | 0 | 72.7* | 56.9* | 0.3
COc1ccc2c(c1)CCc1c(C(=O)N3CCCCCC3)noc1-2 | 23.9 | 0.8 | 16.2 | 4.1 | 0.8
COc1ccc(OC)c(C(C(=O)NCc2ccco2)N(C(=O)Cn2nnc3ccccc32)C(C)C)c1 (configuration not stated) | 62.3* | 0.4 | 11.7 | 22.1 | 0.9
CN(CC(=O)NC(=O)NCc1ccccc1)Cc1ccc(Cl)cc1 | . | . | . | 29.3 | .
c1ccc(-c2ccc(C3=Nn4c(Cn5nnc6ccccc65)nnc4SC3)cc2)cc1 | -3.4 | 1 | 15.6 | 6.9 | 0.8
Cc1cc(NC(=O)c2ccc(N(C)S(=O)(=O)c3ccccc3)cc2)no1 | 27.2 | 0.7 | 36.9 | 11.8 | 0.6
CC1CN(CCC(=O)Nc2ccc3c(c2)CCC3)CC(C)O1 (configuration not stated) | 51.9* | 0.5 | 7.5 | 5.6 | 0.9
CCNc1ccc(C(=O)OCC(=O)c2cc(C)n(Cc3ccc4c(c3)OCO4)c2C)cc1[N+](=O)[O-] | . | . | . | 35.8 | .
COc1ccc(N2CCN(c3nc4ccccc4nc3NS(=O)(=O)c3ccccc3)CC2)cc1 | 53.1* | 0.5 | 98.5* | 1.2 | 0
O=C(Nc1ccc(S(=O)(=O)NC2CCCCC2)cc1)c1ccc(Br)o1 | 7.9 | 0.9 | 23.0 | 8.9 | 0.8
Cc1ccc(S(=O)(=O)Nc2ccc(-c3nc4cc(NS(=O)(=O)c5ccc(C)cc5)ccc4o3)cc2)cc1 | 80.9* | 0.2 | 96.7* | 7.4 | 0
O=c1ccc2cc(S(=O)(=O)N3CCN(c4cc(Cl)ccc4Cl)CC3)ccc2o1 | 74.1* | 0.3 | 87.7* | 17.7 | 0.1
CC1(C)NC(=O)N(CCCCOc2ccc3c(c2)CCC3)C1=O | 78.3* | 0.2 | 32.9 | 31.2 | 0.7
Cc1ccc(C(=O)NCCCn2ccnc2)cc1[N+](=O)[O-] | 73.6* | 0.3 | 81.6* | 0.9 | 0.2
Cc1nn(-c2ccccc2)c(Cl)c1C(=O)N(C)c1nc(-c2ccc(F)cc2)cs1 | . | . | . | 24.6 | .
Cc1ccc(C2C(C#N)=C(N)SC(N)=C2C#N)cc1 | 23.9 | 0.8 | 48.0 | 21.2 | 0.5
O=C(CSc1oc(-c2ccco2)nc1S(=O)(=O)c1ccc(Cl)cc1)NCC1CCCO1 (configuration not stated) | 75.7* | 0.2 | 35.4 | 14.6 | 0.6
CN(C)S(=O)(=O)c1cccc(-c2nnc(SCc3cc(Cl)cc4c3OCOC4)n2N)c1 | 43.0 | 0.6 | 81.8* | 22.1 | 0.2
COc1ccc(CN(Cc2ccccn2)C(=O)CN2C(=O)COc3ccccc32)cc1 | 47.4 | 0.5 | 41.7 | 22.6 | 0.6
COc1ccc(CCNC(=O)CSc2nnc(-c3ccc(F)cc3)o2)cc1OC | 45.7 | 0.5 | 63.1* | 6.3 | 0.4
Cc1cc(C)c(O)c(-c2cc(C(=O)NCc3ccccc3)[nH]n2)c1 | 1.8 | 1 | 28.7 | 8.5 | 0.7
CCn1c(SCC(=O)NC2CCCCC2C)nnc1-c1ccc(OC)cc1 (configuration not stated) | 70.7* | 0.3 | 67.8* | 9.5 | 0.3
